Results on 47 molecules are retold here after PubChem BioAssay (Tox21).

The target of assay [1] is Retinoic acid receptor RXR-alpha (Homo sapiens) (UniProt P19793). Nature of the assay: qHTS assay to identify small molecule agonists of the RXR signaling pathway (AID 1159527; calls by dose curve; further: nearly all actives have a fitted effect of over 35% in size). Put shortly: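 qHTS of the Tox21 10K library in GeneBLAzer RXR-alpha HEK 293T cells carrying a beta-lactamase reporter […]; 16 hr treatment, 9-cis retinoic acid as agonist control, FRET read-out.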
In general terms: In qHTS, concentration-response curves come from the screen itself.

A short description of assay [2]: qHTS assay to identify small molecule agonists of the RXR signaling pathway - cell viability counter screen (AID 1159529). Further: nearly all actives have a fitted effect of over 50% in size. Further: potency means the concentration at half of the fitted maximal effect. Put shortly:
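Cell viability is measured by CellTiter-Glo luminescence, 30 min at room temperature, in wells already read for beta-lactamase. Engineered HEK 293T cells (RXR-alpha-UAS-bla) are dosed 16 hr at 37 C. Tetraoctyl ammonium bromide serves as positive control.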

Assay [3] is described as follows: qHTS assay to identify small molecule antagonists of the retinoid acid receptor (RAR) signaling pathway - cell viability counter screen (AID 1159551). Further: nearly all actives have a fitted effect of over 35% in size. Further: potency means the concentration at half of the fitted maximal effect. Put shortly: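 C3RL4 RARE-luciferase line; cpds + retinol 1 uM final, 6 h, 37 C/5% CO2; CellTiter-Glo ATP luminescence, 30 min RT.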
Assay [4] in a line: qHTS assay to identify small molecule antagonists of the retinoic acid receptor (RAR) signaling pathway (AID 1159552; further: nearly all actives have a fitted effect of over 50% in size; further: potency means the concentration at half of the fitted maximal effect). A digest of the protocol:
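Quantitative HTS in C3RL4 RARE-luciferase reporter cells. Compounds were added with 1 uM (final) retinol; luminescence was read after 6 hr.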

Assay [5] can be described thus: qHTS assay to identify small molecule agonists of the retinoic acid receptor (RAR) signaling pathway (AID 1159553). Further: potency means the concentration at half of the fitted maximal effect. Put shortly: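 RARE-luc C3RL4 cells; overnight attachment 37 C/5% CO2; compound (DMSO) 6 hr; luciferase reagent, 30 min RT; luminescence read-out.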

Molecules are shown by their SMILES. Values joined by “and” are separate entries in the source; they are usually repeats but may differ in a detail not shown here. Identical values can stand only once. Records with an inconclusive call do not appear. Where a structure was tested more than once in an assay, its records may differ in their call. Active and inactive are the calls of the source. Unless noted, the call rests on the fitted dose curve; in most records, active means well fitted curve in the direction sought with a large enough effect in the repeat runs; inconclusive means weak or mixed curves; inactive means no such curve, though single readings can be large; an effect the other way counts as inactive or inconclusive.

Chain of Retinoic acid receptor RXR-alpha (Homo sapiens) (P19793 whole entry, looked up): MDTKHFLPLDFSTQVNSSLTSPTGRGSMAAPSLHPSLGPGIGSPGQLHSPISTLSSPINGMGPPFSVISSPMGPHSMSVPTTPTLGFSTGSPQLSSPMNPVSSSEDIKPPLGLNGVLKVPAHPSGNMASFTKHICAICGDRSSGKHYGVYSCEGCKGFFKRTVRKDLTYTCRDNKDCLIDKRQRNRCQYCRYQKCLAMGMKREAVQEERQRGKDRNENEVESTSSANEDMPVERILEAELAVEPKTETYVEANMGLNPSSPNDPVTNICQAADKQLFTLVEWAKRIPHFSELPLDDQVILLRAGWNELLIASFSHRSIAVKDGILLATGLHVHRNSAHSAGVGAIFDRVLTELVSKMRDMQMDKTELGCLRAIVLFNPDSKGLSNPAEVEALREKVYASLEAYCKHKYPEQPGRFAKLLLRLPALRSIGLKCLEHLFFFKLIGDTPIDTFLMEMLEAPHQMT

As to `COC(=O)C(Cl)C(=O)OC`, the Potency entry in assay [1], in assay [2], in assay [3], in assay [4] and in assay [5] was “inactive” throughout.
As to `C=COC(C)=O`, the Potency entry in assay [1], in assay [2], in assay [3], in assay [4] and in assay [5] was “inactive” throughout.
Take `O=NN1CCNCC1`: the Potency result in assay [1], in assay [2], in assay [3] and in assay [4] was “inactive” throughout.
Consider `C=CC(=O)OC`, for which the Potency entry in assay [1], in assay [2], in assay [3], in assay [4] and in assay [5] was “inactive” throughout.
With `C[C@H]1CNCCc2ccc(Cl)cc21`, the Potency entry in assay [1], in assay [2], in assay [3], in assay [4] and in assay [5] was “inactive” in each case.
As for `CC1Sc2c(C(=O)O)c(=O)c3cc(F)c(N4CCNCC4)cc3n21` (centres undefined), the Potency entry in assay [1], in assay [2], in assay [3], in assay [4] and in assay [5] was “inactive” in each case.
On to `O=C(CBr)OCc1ccccc1`, for which the Potency result in assay [1], in assay [2], in assay [3], in assay [4] and in assay [5] was “inactive” in each case.
Consider `COC(N)=O`, for which the Potency result in assay [1], in assay [2], in assay [3], in assay [4] and in assay [5] was “inactive” in each case.
In the case of `CCOC(=O)CBr`, the Potency entry in assay [1], in assay [2], in assay [3], in assay [4] and in assay [5] was “inactive” in each case.
As for `Cn1sc(Cl)cc1=O`, the Potency result in assay [1], in assay [2], in assay [3], in assay [4] and in assay [5] was “inactive” throughout.
On to `CC(C)O.CC(C)O.OCCN(CCO)CCO.OCCN(CCO)CCO.[Ti]`, for which the Potency result in assay [1], in assay [2], in assay [3], in assay [4] and in assay [5] was “inactive” each time.
On to `Brc1ccccc1`, for which the Potency result in assay [1], in assay [2], in assay [3], in assay [4] and in assay [5] was “inactive” in each case.
Consider `C=CCCl`, for which the Potency entry in assay [1], in assay [2], in assay [3], in assay [4] and in assay [5] was “inactive” throughout.
Take `CC(C)(Cl)[N+](=O)[O-]`: the Potency entry in assay [1], in assay [2], in assay [3], in assay [4] and in assay [5] was “inactive” in each case.
On to `CN1C(=O)C(O)N=C(c2ccccc2)c2cc(Cl)ccc21` (centres undefined), for which the Potency result in assay [1], in assay [2], in assay [3] and in assay [5] was “inactive” throughout. Also, the Potency in assay [4] is 63.3 µM (active).
Turning to `CC1C(=O)C[C@]2(C(C)C)C[C@H]12` (some centres undefined), the Potency entry in assay [1], in assay [2], in assay [3], in assay [4] and in assay [5] was “inactive” throughout.
Take `Sc1ccccc1Cl`: the Potency result in assay [1], in assay [2], in assay [3], in assay [4] and in assay [5] was “inactive” each time.
As for `ClCc1cccc(Cl)c1`, the Potency result in assay [1], in assay [2], in assay [3], in assay [4] and in assay [5] was “inactive” throughout.
Take `COP(=S)(OC)Oc1cc(Cl)c(I)cc1Cl`: the Potency result in assay [1], in assay [2], in assay [3], in assay [4] and in assay [5] was “inactive” in each case.
Regarding `ClCC(Br)CBr` (centres undefined), the Potency result in assay [1], in assay [2], in assay [3], in assay [4] and in assay [5] was “inactive” in each case.
On to `O=Cc1ccc(Cl)cc1Cl`, for which the Potency entry in assay [1], in assay [2], in assay [3], in assay [4] and in assay [5] was “inactive” throughout.
With `CNC(C)Cc1ccccc1OC` (centres undefined), the Potency entry in assay [1], in assay [2], in assay [3] and in assay [4] was “inactive” throughout.
`NNC(=O)c1cccnc1`: the Potency entry in assay [1], in assay [2], in assay [3] and in assay [4] was “inactive” in each case. Moreover, the Potency in assay [5] was 30.7 µM (active).
Regarding `O=C(N[C@H](c1ccccc1)[C@@H]1CN2CCC1CC2)c1c(Cl)ccc(C(F)(F)F)c1Cl`, the Potency result in assay [2] and in assay [3] was “inactive” in each case.
Consider `O=C(CCl)c1ccc(Cl)cc1Cl`, for which the Potency result in assay [2] is “inactive and 13.4 µM (active)”; in assay [4], 1.88 µM (active). Moreover, the Potency result in assay [3] was “inactive”.
On to `[CH3][Sn]([CH3])([Cl])[Cl]`, for which the Potency entry in assay [2] and in assay [3] was “inactive” in each case. Moreover, in assay [4], the Potency is 55.4 µM (active) and 48.6 µM (active).
In the case of `O=C(NCc1cccnc1)Nc1ccc([N+](=O)[O-])cc1`, the Potency entry in assay [2], in assay [3] and in assay [4] was “inactive” each time.
Turning to `O=S1OC[C@@H]2[C@H](CO1)[C@]1(Cl)C(Cl)=C(Cl)[C@@]2(Cl)C1(Cl)Cl` (some centres undefined), the Potency in assay [2] was 49 µM (active). Further, the Potency entry in assay [3] and in assay [4] was “inactive” in each case.
As to `CC(C)(C)c1cc([N+](=O)[O-])cc([N+](=O)[O-])c1O`, the Potency entry in assay [2] and in assay [3] was “inactive” in each case.
Consider `C/C(=C\c1ccccc1)[N+](=O)[O-]`, for which the Potency result in assay [2] and in assay [3] was “inactive” throughout. In assay [4], the Potency is 30.6 µM (active).
`CCOP(=S)(Oc1ccc([N+](=O)[O-])cc1)c1ccccc1` (centres undefined): the Potency result in assay [2], in assay [3], in assay [4] and in assay [5] was “inactive” each time.
In the case of `[O-][Cl+]O`, the Potency entry in assay [2], in assay [3] and in assay [4] was “inactive” each time.
Regarding `CCOC(=O)[C@]1(c2ccccc2)Oc2ccccc2[C@@H]1N`, the Potency entry in assay [2], in assay [3] and in assay [4] was “inactive” throughout.
`C=CCOC(C)=O`: the Potency entry in assay [2], in assay [3] and in assay [4] was “inactive” each time. Further, the Potency in assay [5] was 75.9 µM (active).
On to `CCCCCCCCOC(=O)c1ccc(C(=O)OCCCCCCCC)c(C(=O)OCCCCCCCC)c1`, for which the Potency result in assay [2] and in assay [3] was “inactive” each time.
`CC(C)(CCl)C(=O)Cl`: the Potency result in assay [2], in assay [3] and in assay [4] was “inactive” each time.
Consider `O=Cc1ccc2c(c1)OCO2`, for which the Potency result in assay [2], in assay [3] and in assay [4] was “inactive” each time.
In the case of `C=CC[C@]1(O)CC[C@H]2[C@@H]3CCC4=CC(=O)CCC4=C3C=C[C@@]21C`, the figures for the Potency in assay [2] and in assay [3] were 23.9 µM (active) and 33.5 µM (active), respectively.
For `C#CCOC(C(=O)OCCN(C)C)(c1ccccc1)c1ccccc1`, the Potency result in assay [2], in assay [3], in assay [4] and in assay [5] was “inactive” in each case.
Consider `O=C(NC(=O)c1c(F)cccc1F)Nc1ccc(OC(F)(F)C(F)OC(F)(F)F)c(Cl)c1` (centres undefined), for which the Potency entry in assay [2] and in assay [3] was “inactive” throughout.
With `CCOc1ccc(C(C)(C)COCc2cccc(Oc3ccccc3)c2)cc1`, the Potency result in assay [2] and in assay [3] was “inactive” throughout.
Turning to `O=C(NC(=O)c1c(F)cccc1F)Nc1cc(Cl)c(Oc2ncc(C(F)(F)F)cc2Cl)c(Cl)c1`, the Potency entry in assay [2] and in assay [3] was “inactive” in each case.
`CCOc1nc(F)cc2nc(S(=O)(=O)Nc3c(Cl)cccc3Cl)nn12`: the Potency entry in assay [2] and in assay [3] was “inactive” in each case.
On to `CCOP(=S)(OCC)SCSCC`, for which the Potency entry in assay [2] and in assay [3] was “inactive” each time.
In the case of `COc1ccc(-c2ccccc2)cc1NNC(=O)OC(C)C`, the Potency entry in assay [2], in assay [3], in assay [4] and in assay [5] was “inactive” throughout.
With `CCOP(=S)(OCC)Oc1nc(Cl)c(Cl)cc1Cl`, the Potency in assay [2] was 21.9 µM (active) and 49 µM (active); in assay [3], 61.3 µM (active) and inactive.
As to `Nc1ccc(N=Nc2ccc(-c3ccc(N=Nc4c(S(=O)(=O)O)cc5cc(S(=O)(=O)O)c(N=Nc6ccccc6)c(O)c5c4N)cc3)cc2)c(N)c1`, the Potency result in assay [2] and in assay [4] was “inactive” in each case. The Potency in assay [3] was 15.7 µM (active).
